The nature of assay [1]: Human pregnane X receptor (PXR) small molecule agonists, qHTS cell viability counter screen (AID 1346977). Also: nearly all actives have a fitted effect of over 50% in size. The method, boiled down:
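In each well, the PXR reporter HepG2 line was checked for viability: CellTiter-Fluor reagent added 23hr post-dosing, fluorescence read after 1hr incubation at 37C.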
(Quantitative high-throughput screening tests each substance at several concentrations.)

A short description of assay [2]: Caspase-3/7 induction in HepG2 cells by small molecules, qHTS assay (AID 1346978). Also: nearly all actives have a fitted effect of over 15% in size. The method, boiled down:
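Wild-type HepG2 cells, 2,000/well, settled 5 hr at 37 C and 5% CO2, then compound-treated for 17 hr; caspase-3/7 activity read by luminescent Caspase-Glo 3/7 after 30 min at room temperature.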

Assay [3] can be described thus: Caspase-3/7 induction in CHO-K1 cells by small molecules, qHTS cell viability counter screen (AID 1346979). Also: nearly all actives have a fitted effect of over 35% in size. Also: potency is read from the fitted curve at half-maximal effect. The method, boiled down:
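Following a 5hr settling period, CHO-K1 cells at 1,500 per well received DMSO-dissolved compounds. Cell viability was quantified 16hr later by CellTiter-Fluor fluorescence, measured after 1hr with reagent at 37C.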

The nature of assay [4]: Caspase-3/7 induction in CHO-K1 cells by small molecules, qHTS assay (AID 1346980). Also: nearly all actives have a fitted effect of over 15% in size. The procedure, abridged:
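Wild-type CHO-K1 cells exposed to compounds for 17hr at 37 C, 5% CO2. Caspase-3/7 activity then measured by Caspase-Glo 3/7 luminescence after 30min at room temperature.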

Assay [5] in a line: Caspase-3/7 induction in HepG2 cells by small molecules, qHTS cell viability counter screen (AID 1346981). Also: series mostly up to about 92 µM; nearly all actives have a fitted effect of over 30% in size. The procedure, abridged: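 Steps: seed 2,000 HepG2 cells per well; incubate 5 hr at 37 C; pin-add compounds in DMSO; incubate 16 hr; add CellTiter-Fluor; after 1 hr at 37 C and 5% CO2, read fluorescence.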
Assay [6] addresses Nuclear receptor subfamily 1 group I member 2 (Homo sapiens) (UniProt O75469). The assay can be described thus: Human pregnane X receptor (PXR) small molecule agonists, qHTS assay (AID 1346982). Also: nearly all actives have a fitted effect of over 35% in size. Also: potency is read from the fitted curve at half-maximal effect. The procedure, abridged: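 Agonist mode qHTS: PXR-Luc HepG2 cells plated 5 hr before DMSO-dissolved compounds were pinned in, cultured 24 hr at 37 C, 5% CO2; ONE-Glo luminescence readout.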

Assay [7] deals with Cytochrome P450 2D6 (Homo sapiens) (UniProt P10635). The assay is described as follows: Cytochrome P450 Family 2 Subfamily D Member 6 (CYP2D6) small molecule antagonists: luciferase reporter qHTS assay (AID 1671196). Also: series mostly up to about 120 µM; nearly all actives have a fitted effect of over 50% in size. The procedure, abridged:
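P450-Glo format: CYP2D6 converts a proluciferin substrate to luciferin in an NADPH-driven reaction lasting 1 h at room temperature. Light output, proportional to CYP2D6 activity, reflects interference by test chemicals.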

In assay [8] the target is Cytochrome P450 2C9 (Homo sapiens) (UniProt P11712). The assay is described as follows: Cytochrome P450 Family 2 Subfamily C Member 9 (CYP2C9) small molecule antagonists: luciferase reporter qHTS assay (AID 1671198). Also: nearly all actives have a fitted effect of over 50% in size. Also: potency is read from the fitted curve at half-maximal effect. As to activity change, negative = inhibition: series mostly up to about 120 µM. The procedure, abridged:
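P450-Glo proluciferin substrate with CYP2C9 enzyme; 10 min RT preincubation, then NADPH regeneration 1 h at 37C; luciferin detection reagent 20 min RT, luminescence in relative luminescence units.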
In general terms: In a reporter assay the amount or activity of a reporter protein is the signal.

Assay [9] concerns the target Cytochrome P450 1A2 (Homo sapiens) (UniProt P05177). The assay can be described thus: Cytochrome P450 Family 1 Subfamily A Member 2 (CYP1A2) small molecule antagonists: luciferase reporter qHTS assay (AID 1671199). Also: nearly all actives have a fitted effect of over 50% in size. Also: potency is read from the fitted curve at half-maximal effect. As to activity change, negative = inhibition: series mostly up to about 120 µM. The procedure, abridged: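 Inhibition of CYP1A2 conversion of proluciferin to luciferin, detected by luminescence. Reaction run 1 h at room temperature with NADPH regeneration after brief compound preincubation.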

The target of assay [10] is Voltage-gated inwardly rectifying potassium channel KCNH2 (Homo sapiens) (UniProt Q12809). The assay can be described thus: Human Ether-a-go-go-Related Gene (hERG) channel small molecule antagonists: fluorescence cell-based qHTS assay (AID 1671200). The procedure, abridged:
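In this thallium-flux screen, overnight-cultured U2OS cells bearing the channel are dye-loaded in darkness for an hour, rested 10 min at room temperature, and then monitored kinetically at 480/540 nm for two minutes post-stimulus.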

Assay [11] addresses Cytochrome P450 3A4 (Homo sapiens) (UniProt P08684). The assay is described as follows: Cytochrome P450 Family 3 Subfamily A Member 4 (CYP3A4) small molecule antagonists: luciferase reporter qHTS assay (AID 1671201). Also: nearly all actives have a fitted effect of over 50% in size. Also: potency is read from the fitted curve at half-maximal effect. As to activity change, negative = inhibition: series mostly up to about 120 µM. The method, boiled down:
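CYP3A4 activity was followed with a P450-Glo proluciferin substrate. Test compounds in DMSO were preincubated 10 min; NADPH regeneration then ran 1 h, and light output was read 20 min after detection reagent.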

Assay [12] has as its target Cytochrome P450 2C19 (Homo sapiens) (UniProt P33261). The assay is described as follows: Cytochrome P450 Family 2 Subfamily C Member 19 (CYP2C19) small molecule antagonists: luciferase reporter qHTS assay (AID 1671197). Also: nearly all actives have a fitted effect of over 65% in size. Also: potency is read from the fitted curve at half-maximal effect. As to activity change, negative = inhibition: series mostly up to about 120 µM. The method, boiled down:
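P450-Glo CYP2C19 screening system; proluciferin substrate; DMSO compound stocks; 10 min RT preincubation; NADPH regeneration, 1 h at 37C; luciferin detection reagent, 20 min RT; luminescence as RLU.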

Assay [13] has as its target Nuclear receptor subfamily 1 group I member 2 (Rattus norvegicus) (UniProt Q9R1A7). The assay is described as follows: Rat pregnane X receptor (rPXR) activation by small molecules, qHTS assay (AID 1346983). Also: nearly all actives have a fitted effect of over 20% in size. Conditions: rPXR luciferase reporter cells, One-Glo luminescence, 24 h; max activation: stronger effect = higher value. The procedure, abridged: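 Cell-based rPXR activation assay: rPXR cells, 2,000 per well, rested 5hr at 37 C, then exposed to compounds in DMSO for 24 hr at 37 C. Luciferase activity read by One-Glo luminescence after 30 min at room temperature.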

In assay [14] the target is Nuclear receptor subfamily 1 group I member 2 (Homo sapiens) (UniProt O75469). The assay is described as follows: Human pregnane X receptor (PXR) activation by small molecules, qHTS assay (AID 1346985). Also: nearly all actives have a fitted effect of over 40% in size. The method, boiled down:
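DPX-2 cells (HepG2 co-transfected with a PXR response element and a CYP3A4-promoter luciferase construct) were seeded at 2,000 per well, rested 5 hr at 37C, then exposed to DMSO-dissolved compounds for 24 hr. Activation was read as luciferase luminescence.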

“And” between values parts separate entries of the source, which are not always exact repeats. Identical values can stand only once. Results filed as inconclusive are left out. Where a structure was tested more than once in an assay, its records may differ in their call. The source made the active and inactive calls. Calls follow the shape of the dose curve; as a rule, active = well fitted curve in the direction sought with a large enough effect in the repeat runs; inconclusive = weak or mixed curves; inactive = no such curve, though single readings can be large; an effect the other way counts as inactive or inconclusive.
% is scaled to controls: 0 for no effect and ±100 for the full control effect.

Cytochrome P450 1A2 (Homo sapiens), sequence (P05177 whole entry, looked up): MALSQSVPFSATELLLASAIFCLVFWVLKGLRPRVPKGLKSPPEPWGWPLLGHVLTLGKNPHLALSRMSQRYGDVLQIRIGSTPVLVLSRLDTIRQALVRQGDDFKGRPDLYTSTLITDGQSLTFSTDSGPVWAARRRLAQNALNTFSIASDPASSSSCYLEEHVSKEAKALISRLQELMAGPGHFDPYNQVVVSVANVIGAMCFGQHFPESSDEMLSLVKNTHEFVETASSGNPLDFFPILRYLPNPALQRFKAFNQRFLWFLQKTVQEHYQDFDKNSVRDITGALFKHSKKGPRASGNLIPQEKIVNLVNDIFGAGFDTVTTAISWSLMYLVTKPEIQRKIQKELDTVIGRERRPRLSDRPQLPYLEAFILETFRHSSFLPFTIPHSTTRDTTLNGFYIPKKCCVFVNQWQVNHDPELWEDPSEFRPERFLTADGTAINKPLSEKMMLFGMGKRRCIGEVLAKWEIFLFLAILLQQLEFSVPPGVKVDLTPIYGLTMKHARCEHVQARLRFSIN
Cytochrome P450 2C19 (Homo sapiens), sequence (P33261 whole entry, looked up): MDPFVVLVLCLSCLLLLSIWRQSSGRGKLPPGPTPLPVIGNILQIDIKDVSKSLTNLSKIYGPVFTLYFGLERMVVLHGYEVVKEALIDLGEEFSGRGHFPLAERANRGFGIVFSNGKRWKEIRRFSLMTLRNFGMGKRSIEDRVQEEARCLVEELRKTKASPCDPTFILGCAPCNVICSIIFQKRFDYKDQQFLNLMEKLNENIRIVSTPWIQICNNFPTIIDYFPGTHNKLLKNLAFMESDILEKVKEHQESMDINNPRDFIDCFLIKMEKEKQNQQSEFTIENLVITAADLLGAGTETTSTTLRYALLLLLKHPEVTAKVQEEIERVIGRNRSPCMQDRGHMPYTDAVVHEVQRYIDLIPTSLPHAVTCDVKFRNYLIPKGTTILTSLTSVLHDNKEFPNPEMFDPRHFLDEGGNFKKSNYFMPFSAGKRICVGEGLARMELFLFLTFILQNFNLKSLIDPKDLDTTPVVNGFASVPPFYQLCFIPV
Voltage-gated inwardly rectifying potassium channel KCNH2 (Homo sapiens), sequence (Q12809 whole entry, looked up): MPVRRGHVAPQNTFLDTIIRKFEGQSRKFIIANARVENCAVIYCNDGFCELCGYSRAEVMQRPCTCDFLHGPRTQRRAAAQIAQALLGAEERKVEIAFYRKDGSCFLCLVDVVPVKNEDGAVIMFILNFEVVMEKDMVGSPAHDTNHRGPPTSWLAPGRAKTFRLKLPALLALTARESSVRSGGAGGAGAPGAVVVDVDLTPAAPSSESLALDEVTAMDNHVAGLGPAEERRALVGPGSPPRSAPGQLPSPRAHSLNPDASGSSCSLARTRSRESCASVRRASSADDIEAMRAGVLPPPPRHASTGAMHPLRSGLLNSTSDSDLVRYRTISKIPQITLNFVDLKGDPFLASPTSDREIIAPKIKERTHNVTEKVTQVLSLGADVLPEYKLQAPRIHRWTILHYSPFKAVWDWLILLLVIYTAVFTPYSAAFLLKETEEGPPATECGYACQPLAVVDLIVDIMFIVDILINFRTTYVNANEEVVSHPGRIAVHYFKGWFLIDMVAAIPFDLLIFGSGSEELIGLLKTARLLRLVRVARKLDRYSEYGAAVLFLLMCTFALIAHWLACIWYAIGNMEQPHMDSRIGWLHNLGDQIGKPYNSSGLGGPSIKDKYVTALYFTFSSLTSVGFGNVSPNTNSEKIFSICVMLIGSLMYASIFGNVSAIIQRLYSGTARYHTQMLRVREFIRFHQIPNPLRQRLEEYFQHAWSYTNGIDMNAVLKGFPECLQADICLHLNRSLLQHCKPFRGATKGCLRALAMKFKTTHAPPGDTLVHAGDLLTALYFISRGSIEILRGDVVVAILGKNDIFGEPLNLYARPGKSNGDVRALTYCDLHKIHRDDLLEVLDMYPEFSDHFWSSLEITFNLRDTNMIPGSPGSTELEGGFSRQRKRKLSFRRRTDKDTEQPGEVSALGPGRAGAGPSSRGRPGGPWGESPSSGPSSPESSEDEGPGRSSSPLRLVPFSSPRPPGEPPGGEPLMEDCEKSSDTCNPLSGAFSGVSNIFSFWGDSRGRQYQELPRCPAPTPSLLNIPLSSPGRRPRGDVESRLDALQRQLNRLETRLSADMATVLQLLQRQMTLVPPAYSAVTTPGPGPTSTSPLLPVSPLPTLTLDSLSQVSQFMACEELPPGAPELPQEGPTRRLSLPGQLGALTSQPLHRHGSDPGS
Cytochrome P450 3A4 (Homo sapiens), sequence (P08684 whole entry, looked up): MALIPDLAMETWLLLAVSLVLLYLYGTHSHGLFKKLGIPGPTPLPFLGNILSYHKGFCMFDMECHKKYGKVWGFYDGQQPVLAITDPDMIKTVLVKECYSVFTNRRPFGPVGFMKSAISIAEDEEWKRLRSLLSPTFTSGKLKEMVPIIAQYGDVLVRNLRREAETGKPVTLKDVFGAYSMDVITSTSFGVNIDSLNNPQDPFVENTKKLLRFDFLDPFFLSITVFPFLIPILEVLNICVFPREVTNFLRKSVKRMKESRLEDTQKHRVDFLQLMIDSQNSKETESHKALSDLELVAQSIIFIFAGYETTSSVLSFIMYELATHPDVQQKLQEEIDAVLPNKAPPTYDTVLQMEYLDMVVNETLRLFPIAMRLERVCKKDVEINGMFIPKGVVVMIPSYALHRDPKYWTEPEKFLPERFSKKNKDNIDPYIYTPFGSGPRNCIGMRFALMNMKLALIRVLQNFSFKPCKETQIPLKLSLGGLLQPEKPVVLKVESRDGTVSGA
Cytochrome P450 2C9 (Homo sapiens), sequence (P11712 whole entry, looked up): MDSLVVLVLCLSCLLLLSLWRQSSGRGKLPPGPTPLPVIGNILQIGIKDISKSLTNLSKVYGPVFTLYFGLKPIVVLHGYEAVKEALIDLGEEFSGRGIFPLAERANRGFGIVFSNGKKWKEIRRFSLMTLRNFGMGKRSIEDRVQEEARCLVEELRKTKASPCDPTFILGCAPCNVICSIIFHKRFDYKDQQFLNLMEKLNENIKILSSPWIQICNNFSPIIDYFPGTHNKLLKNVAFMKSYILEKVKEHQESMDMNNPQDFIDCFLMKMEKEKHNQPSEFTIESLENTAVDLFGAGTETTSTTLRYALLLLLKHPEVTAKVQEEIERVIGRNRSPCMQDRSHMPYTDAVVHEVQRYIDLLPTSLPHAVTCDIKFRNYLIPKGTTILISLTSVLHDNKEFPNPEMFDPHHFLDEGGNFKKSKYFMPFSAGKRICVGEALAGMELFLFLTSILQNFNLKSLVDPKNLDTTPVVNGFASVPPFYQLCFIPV
Nuclear receptor subfamily 1 group I member 2 (Homo sapiens), sequence (O75469 whole entry, looked up): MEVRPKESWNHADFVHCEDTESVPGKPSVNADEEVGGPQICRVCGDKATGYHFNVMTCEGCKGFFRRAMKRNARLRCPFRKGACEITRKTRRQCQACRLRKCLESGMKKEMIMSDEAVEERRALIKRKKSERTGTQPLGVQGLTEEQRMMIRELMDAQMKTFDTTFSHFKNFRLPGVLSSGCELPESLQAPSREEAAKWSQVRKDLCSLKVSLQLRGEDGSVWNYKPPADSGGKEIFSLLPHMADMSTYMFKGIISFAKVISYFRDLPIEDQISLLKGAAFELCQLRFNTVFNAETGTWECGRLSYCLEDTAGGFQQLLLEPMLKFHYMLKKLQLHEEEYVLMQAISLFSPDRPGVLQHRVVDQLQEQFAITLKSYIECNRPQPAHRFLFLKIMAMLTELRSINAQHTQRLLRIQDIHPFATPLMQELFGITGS
Cytochrome P450 2D6 (Homo sapiens), sequence (P10635 whole entry, looked up): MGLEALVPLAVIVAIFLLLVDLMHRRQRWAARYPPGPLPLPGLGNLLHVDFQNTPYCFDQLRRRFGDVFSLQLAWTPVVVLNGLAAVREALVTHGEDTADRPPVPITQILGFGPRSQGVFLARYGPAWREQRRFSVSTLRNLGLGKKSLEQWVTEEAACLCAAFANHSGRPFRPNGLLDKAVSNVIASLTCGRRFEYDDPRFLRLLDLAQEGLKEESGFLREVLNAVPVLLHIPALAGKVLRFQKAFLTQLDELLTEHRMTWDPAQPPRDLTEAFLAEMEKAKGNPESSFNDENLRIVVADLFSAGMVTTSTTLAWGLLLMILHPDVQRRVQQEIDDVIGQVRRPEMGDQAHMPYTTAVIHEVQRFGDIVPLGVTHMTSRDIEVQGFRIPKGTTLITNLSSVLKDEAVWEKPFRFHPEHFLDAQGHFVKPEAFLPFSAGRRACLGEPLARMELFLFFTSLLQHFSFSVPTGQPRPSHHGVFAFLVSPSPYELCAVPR
Nuclear receptor subfamily 1 group I member 2 (Rattus norvegicus), sequence (Q9R1A7 whole entry, looked up): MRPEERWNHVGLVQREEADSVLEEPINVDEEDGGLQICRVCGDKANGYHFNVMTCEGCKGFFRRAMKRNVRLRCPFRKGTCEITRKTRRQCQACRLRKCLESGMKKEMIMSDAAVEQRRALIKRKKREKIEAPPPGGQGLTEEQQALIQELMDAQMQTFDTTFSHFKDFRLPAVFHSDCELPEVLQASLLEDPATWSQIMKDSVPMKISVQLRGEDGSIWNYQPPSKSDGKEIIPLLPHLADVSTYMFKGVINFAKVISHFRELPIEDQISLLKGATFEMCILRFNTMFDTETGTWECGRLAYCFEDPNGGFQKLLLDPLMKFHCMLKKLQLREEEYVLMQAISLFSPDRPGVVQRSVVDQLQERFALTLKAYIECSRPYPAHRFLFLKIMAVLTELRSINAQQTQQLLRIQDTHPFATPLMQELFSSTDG

As for `CC1=CC2C3CC(C=C3C)C2C1` (stereo not drawn), the Potency result in assay [1], in [2], in assay [3], in [4], in [5] and in [7] was “inactive” throughout. In addition, the Potency entry in [8], in assay [9] and in assay [10] was “inactive” each time. Also, the Potency entry in assay [6] is “inactive and 27.3 µM (active)”; in assay [11], “inactive and 12.6 µM (active)”.
Consider `c1ccc2cc(Nc3ccc(Nc4ccc5ccccc5c4)cc3)ccc2c1`, for which the Potency entry in [1], in [2], in [3], in assay [4], in assay [5] and in assay [6] was “inactive” throughout. The Potency entry in [7], in assay [12], in assay [8], in assay [10] and in assay [11] was “inactive” throughout.
For `CCCCOCCOCCOCCO`, the Potency result in assay [1], in [2], in assay [3], in assay [4], in [5] and in assay [6] was “inactive” in each case. Further, the Potency entry in assay [7], in assay [12], in [8], in [10] and in assay [11] was “inactive” in each case.
On to `O=C(OCc1ccccc1)c1ccccc1O`, for which the Potency entry in assay [1], in assay [2], in assay [3], in [4], in [5] and in assay [6] was “inactive” in each case. The Potency entry in assay [7], in assay [10] and in assay [11] was “inactive” in each case. Besides, the Potency was 5.6 µM (active) and 17.8 µM (active) in [12]; 35.6 µM (active) in assay [8]; 31.5 µM (active) and 28.3 µM (active) in [9].
As for `CC(=O)CC/C=C(\C)CCC=C(C)C`, the Potency entry in assay [1], in assay [2], in [3], in assay [4], in [5] and in assay [7] was “inactive” throughout. Also, the Potency result in [10] was “inactive”. Further, the Potency entry in [6] was “inactive and 54.5 µM (active)”; in [12], “inactive and 39.9 µM (active)”; in assay [8], “inactive and 35.6 µM (active)”; in assay [9] it was “inactive and 39.9 µM (active)”; in assay [11], “inactive and 17.8 µM (active)”.
On to `CC(C)=CCCC(C)CCO` (stereo not drawn), for which the Potency result in assay [1], in [2], in assay [3], in assay [4], in assay [5] and in [6] was “inactive” in each case. In addition, the Potency result in [7], in [8] and in [10] was “inactive” in each case. Also, the Potency entry in assay [12] was “inactive and 50.2 µM (active)”; in assay [11], “inactive and 39.9 µM (active)”.
For the compound `Oc1ccc(O)cc1`, the Potency result in [1], in assay [2], in assay [4], in assay [5], in assay [7] and in [12] was “inactive” each time. In addition, the Potency entry in assay [9], in assay [10] and in [11] was “inactive” throughout. Further, the Potency in assay [3] is 43 µM (active) and 68.6 µM (active); in [6], 54.2 µM (active) and inactive.
As to `CC(C)OB(OC(C)C)OC(C)C`, the Potency entry in assay [1], in assay [2], in assay [3], in assay [4], in assay [5] and in assay [6] was “inactive” in each case. Moreover, the Potency result in [7], in assay [8], in [9], in assay [10] and in assay [11] was “inactive” throughout.
As to `c1ccc2sc(SSN3CCOCC3)nc2c1`, the Potency result in [1], in assay [2], in assay [4], in [5], in assay [10] and in assay [11] was “inactive” in each case. For the same compound, the Potency was 61 µM (active) and 61.1 µM (active) in assay [3]; 61 µM (active) and 68.6 µM (active) in assay [6]; 17.8 µM (active) in [12]; 15.9 µM (active) and 11.2 µM (active) in [8]; 20 µM (active) and 22.4 µM (active) in assay [9].
For `OC(CCl)CCl`, the Potency result in [1], in assay [2], in assay [3], in assay [4], in assay [5] and in [6] was “inactive” each time. Also, the Potency result in assay [7], in assay [8], in [10] and in [11] was “inactive” in each case.
`Cc1cc2nc3c(=O)[nH]c(=O)nc-3n(C[C@H](O)[C@H](O)[C@H](O)CO)c2cc1C`: the Potency entry in assay [2], in assay [4], in assay [14] and in assay [11] was “inactive” in each case. In assay [6], the Potency is 30.3 µM (active) and inactive. In addition, the max activation in assay [13] is -0.456% (inactive). Besides, in [8], the activity change, negative = inhibition was -0.762% [at 23.6 µM] (inactive).
For `COC(=O)CCC(=O)OC`, the Potency result in [1], in assay [2], in [3], in assay [4], in [5] and in assay [7] was “inactive” each time. In addition, the Potency result in [8], in assay [10] and in assay [11] was “inactive” in each case. Moreover, the Potency in assay [6] is 56 µM (active) and inactive.
As for `CN(C)C(=N)N=C(N)N`, the Potency result in assay [1], in assay [2], in assay [3], in assay [4] and in assay [5] was “inactive” throughout. The max activation in [13] is -2.9% (inactive).
Turning to `O=[N+]([O-])c1ccc2c(c1)Cc1ccccc1-2`, the Potency result in [1], in assay [2], in [4], in [5], in assay [7] and in [10] was “inactive” throughout. For the same compound, the Potency result in [11] is “inactive”. In addition, the Potency in assay [6] was 48.5 µM (active) and 54.5 µM (active); in assay [9] it was 2 µM (active) and 8.94 µM (active).
In the case of `O=C=Nc1ccc(Cc2ccc(N=C=O)cc2)cc1`, the Potency result in [1], in assay [2], in [3], in assay [4], in [5] and in [7] was “inactive” each time. Moreover, the Potency entry in assay [9] and in assay [10] was “inactive” throughout. In assay [8], the Potency is 6.98 µM (active).
Take `Brc1cc(Oc2cc(Br)c(Br)c(Br)c2Br)c(Br)c(Br)c1Br`: the Potency entry in assay [1], in assay [2], in [3], in assay [4], in assay [5] and in [7] was “inactive” in each case. Further, the Potency entry in [9], in [10] and in assay [11] was “inactive” throughout. In addition, the Potency in [6] was 9.73 µM (active).
For `c1ccc2c(c1)c1cccc3ccc4cccc2c4c31`, the Potency result in assay [1], in assay [2], in [3], in assay [4], in [5] and in assay [6] was “inactive” each time. Besides, the Potency entry in assay [8], in assay [10] and in [11] was “inactive” each time. Moreover, the Potency in assay [12] is 88.8 µM (active) and inactive; in [9] it was 112 nM (active) and 20 nM (active).

Values taken from PubChem BioAssay (Tox21).
